Measured values: PubChem BioAssay AID485317 (Broad Institute, 2010)
Hit rate of the full screen: of about 290,000 compounds, about 11,000 (3.8%) were called active. The list comes from a sample in which actives are over-represented; it also holds similar structures and randomly drawn compounds. Values without a mark were called inactive.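 The calls were made as follows: active = mean replicate inhibition above about 79%, with every replicate also reaching it (limit read from the data); inconclusive = only one of the two criteria met; inactive = mean below limit and not every replicate reaching it.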

target: FAD-linked sulfhydryl oxidase ALR (Homo sapiens) (UniProt P55789); test: inhibitors of human ALR sulfhydryl oxidase, primary screen, biochemical, H2O2 detection, HRP-luminol luminescence, single point (AID 485317); details: purified ALR, DTT oxidation, hits give high values, concentration not given here
Sequence (P55789 whole entry, looked up): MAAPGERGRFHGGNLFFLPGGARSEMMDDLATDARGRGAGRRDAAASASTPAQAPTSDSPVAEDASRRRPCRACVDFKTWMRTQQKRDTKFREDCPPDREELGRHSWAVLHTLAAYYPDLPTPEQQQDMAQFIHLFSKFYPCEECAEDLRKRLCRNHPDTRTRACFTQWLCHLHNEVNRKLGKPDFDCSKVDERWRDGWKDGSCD

SMILES	inhibition
CCCCNC(=O)N(O)C1N(/N=C/c2ccccc2O)C(=S)SC1(C)C (configuration not stated)	-2.9%
CCn1c(Cc2ccc(OC)cc2)nnc1SCC(=O)Nc1ccc(N2CCOCC2)cc1	39.5%
COc1ccc(-c2cc(C(=O)N/N=C/c3cccnc3)c3ccccc3n2)c(OC)c1	0.831%
Cc1ccccc1-c1cc(C(=O)NCc2cccs2)n(CC2CC(c3cccnc3)=NO2)n1 (configuration not stated)	8.05%
Cc1ccccc1NC(=O)CSc1ccc2nnc(-c3ccccn3)n2n1	-1.94%
CC(C)C1N=C2c3ccccc3N=C(SCC(=O)c3ccc(O)c(O)c3)N2C1=O (configuration not stated)	99.7% (active)
COc1cc(/C=C/C(=O)OCC(=O)NCCCc2ccccc2)ccc1O	92.7% (active)
Cc1n[nH]c(=O)c2c(NC(=O)CSc3ccccc3F)oc(C)c12	1.87%
CCCCc1ccc(NS(=O)(=O)c2cccc(C(=O)N3CCCN(C)CC3)c2)cc1	-4.55%
Nc1nonc1-n1nnc(C(=O)N/N=C/c2ccccc2O)c1CN1CCCC1	-0.481%
Cn1cncc1C#Cc1c(-c2ccsc2)sc2ccccc12	1.87%
COc1ccc(C(=O)NNC(=S)NC(=O)c2ccccc2)cc1	34.7%
O=C(NCC1CCCO1)c1cc(-c2ccccc2)nc2ccccc12 (configuration not stated)	-3.93%
CCC(CO)Oc1cc(NCc2ccccc2)c2ncn(C3CCCC3)c2c1 (configuration not stated)	15.4%
CCN(CC)c1ccc(/C=N/NC(=O)CNC(=O)c2cccnc2)cc1	98.6% (active)
CCOC(=O)C1Nc2ccc(C(F)(F)F)cc2C2C=CCC12 (configuration not stated)	-11.3%
O=C(Nc1ccc2c(c1)OCO2)C1CC1(Cl)Cl (configuration not stated)	-6.35%
CC1(C)CC(=O)C=C(Nc2ccccc2)C1	3.81%
CCc1ccc2c(c1)C1(NN=C(c3ccccc3)S1)C(=O)N2 (configuration not stated)	33.8%
CCc1ccc(NC(=O)CN2C(=O)CSC2=O)cc1	96% (active)
O=C(Cc1ccccc1)Nc1ccc(NC(=O)c2cccnc2)cc1	-3.14%
CCOC(=O)[C@H]1[C@H]2COc3ccccc3[C@@H]2N2C(=O)CN(Cc3ccccc3)C(=O)[C@@]12C	-1.27%
COc1cccc(-c2ccc(SCC(=O)N3CCN(c4ccccc4)CC3)nn2)c1	88.3% (active)

SMILES	inhibition
Cc1oc2nc(SCC(=O)NCc3cccnc3)nc(N)c2c1C	-4.94%
CCOc1ccc(NC(=O)COc2ccc(C(=O)N3CCC(C(N)=O)CC3)cc2OC)cc1	-0.853%
O=S(=O)(NCC1CN(S(=O)(=O)c2ccc3c(c2)OCCO3)C1)c1c(F)cccc1F	-2.88%
Cn1cnnc1SCC(=O)Nc1ccc(N2CCOCC2)cc1	95.8% (active)
CN(C)c1ccc(NC(=O)CSc2n[nH]c(-c3ccco3)n2)cc1	98.9% (active)
CCCCn1c(N)c(N(CCOC)C(=O)COc2c(C)cccc2C)c(=O)[nH]c1=O	-2.66%
Cc1cc(N2CCOCC2)nc(-c2ccc(Br)cc2)n1	-3.64%
COc1ccc(CNC(=O)Cc2ccc(-c3ccccc3)cc2)cc1OC	-4.45%
c1ccc2cc(CCCc3cc4ccccc4cn3)ncc2c1	2.21%
CC(=O)Nc1ccc(-c2nc3ccccc3o2)cc1	-1.09%
CCN(CC(=O)Nc1ccc(NC(C)=O)cc1)C(=O)CSC(=S)N1CCCC1	-0.0599%
Cc1ccc([C@@H]2CC=C(C(=O)O)[C@H](c3cccc(Cl)c3)N2S(=O)(=O)c2ccc(C)cc2)cc1	4.58%
CCCCCCc1cc2cc(-c3nnc(-c4ccccc4)o3)c(=O)oc2cc1O	1.08%
O=C(CCNC(=O)c1ccc(Cl)cc1)NC1CCCc2ccccc21 (configuration not stated)	-6.93%
COc1ccc(S(=O)(=O)N(C)C[C@H]2Oc3ccc(NS(=O)(=O)c4cccs4)cc3CC(=O)N([C@H](C)CO)C[C@H]2C)cc1	-0.0995%
Cn1c(Cn2nnc3ccccc32)nnc1SCC(=O)c1ccccc1F	25.7%
COc1ccccc1C(=O)NCCC(=O)NC(C)CCc1ccccc1 (configuration not stated)	-10.1%
CCn1c(CSCc2c(Cl)cccc2Cl)n[nH]c1=S	67.9%
O=C(O)c1cccc(S(=O)(=O)N2CC=C(c3ccccc3)CC2)c1	3.35%
COc1ccc(S(=O)(=O)N2CCN(CC(=O)N3CCOCC3)CC2)cc1OC	-0.297%
CN(CC(=O)Nc1ccccc1Cl)C(=O)c1ccccc1SCC(=O)N1CCCC1	-3.42%
CC(=O)Nc1ccc(SC[C@H](Cc2ccccc2)N2CC[C@@H](C)CCC2=O)cc1	97.9% (active)
O=C(c1ccncc1)N1CCN(S(=O)(=O)c2cc(C(F)(F)F)cc(C(F)(F)F)c2)CC1	-17.2%

SMILES	inhibition
Cc1ccc(S(=O)(=O)N(C)C)cc1NC(=O)COC(=O)/C=C/c1cccs1	-0.0664%
C=CCOc1cccc(C2C(C(=O)c3ccc(C)o3)=C(O)C(=O)N2c2nnc(C)s2)c1 (configuration not stated)	92.9% (active)
COc1ccc(C)cc1NC(=O)CSc1cccc[n+]1[O-]	-22.2%
COc1ccccc1N(CCOc1ccccc1)S(=O)(=O)c1ccccc1	-0.946%
CC1=CC(C)(C)Nc2ccc(OC(=O)C(Cc3ccccc3)N3C(=O)C4CCCCC4C3=O)cc21 (configuration not stated)	-22.1%
CCN(c1ccccc1)S(=O)(=O)c1ccc(C(=O)Nc2ccccc2OC)cc1	2.02%
Cc1cccc(C)c1-n1c(C)cc(/C=C2\C(=O)NN(c3ccccc3)C2=O)c1C	21.8%
COc1ccc(C(=O)c2c3ccc([N+](=O)[O-])cc3[n+]([O-])n2CCCN)cc1	-50.8%
CCc1c(O)nc(SCC(=O)Nc2ccccc2)n(C(C)CC)c1=O (configuration not stated)	98.8% (active)
COc1ccc(-c2csc(NC(=O)COC(=O)c3ccc(Br)o3)n2)cc1	53.6%
COc1c(F)c(F)c(C(=O)O)c(Nc2ccccc2C)c1F	18.5%
CC[C@@]12C(=O)N(c3ccccc3)C(=O)N1[C@H](c1ccc(Br)cc1)[C@@H]1C(=O)N(C(C)(C)C)C(=O)[C@@H]12	-9.54%
COc1ccc(Br)cc1/C=N/Nc1ccc(Cl)c(C(=O)O)c1	96.9% (active)
COc1ccc(NC(=O)Nc2ccc3c(c2)C(=O)N([C@H](C)CO)C[C@H](C)[C@@H](CN(C)C(=O)Nc2ccc4c(c2)OCO4)O3)cc1	-7.46%
CCCc1ccc(OCC(O)CN2CCN(CCO)CC2)cc1 (configuration not stated)	-1.03%
CCCCCC(=O)N1CCN(S(=O)(=O)c2ccc3c(c2)OCCCO3)CC1	1.7%
Cc1ccc2c(c1)C(O)(CC(=O)c1cccnc1)C(=O)N2 (configuration not stated)	-0.959%
Cc1nc(-c2ccc(Cl)cc2)sc1C1(C)CC(c2ccc(Br)cc2)=NO1 (configuration not stated)	-3.38%
Fc1ccc(NC(=S)N2CCc3[nH]c4ccccc4c3C2)cc1	3.4%
COc1ccc(CCNC(=S)N2CCN(S(=O)(=O)c3ccc(Cl)cc3)CC2)cc1	-0.053%
O=C(CNC(=O)Cc1ccccc1)N=Nc1c(O)[nH]c2ccc(Br)cc12	10.6%
N#CCc1c(C#N)c(N)nc(N2CCCC2)c1C#N	6.64%
O=C(/C=C/Sc1ncn[nH]1)c1ccc(Cl)cc1	98.6% (active)

SMILES	inhibition
Cc1cc(C)cc(OCC(=O)O/N=C(\N)Cc2ccc([N+](=O)[O-])cc2)c1	98.4% (active)
COc1ccc(NCCc2ccccn2)cc1	99.8% (active)
CN(C(=O)CSc1nnc(-c2ccc3c(c2)OCO3)o1)C1CCS(=O)(=O)C1 (configuration not stated)	-1.02%
CCCCNC(=O)CSc1nccn1Cc1ccccc1	11.9%
Cc1ccc(N2CCN(c3ccc(C)cc3)C2c2ccccn2)cc1	86.9% (active)
COC(=O)c1ccc(CNC(=O)c2ccc(S(=O)(=O)N3CCCCCC3)cc2)cc1	-5.09%
CCOC(=O)c1sc2nc(CSCC(=O)OCc3ccc(C(=O)OC)o3)[nH]c(=O)c2c1C	91.5% (active)
COc1ccccc1C(=O)NCC(=O)OCC(=O)NNC(=O)c1ccc(Br)cc1	0.892%
Cc1[nH]c2ccccc2c1C(=O)C(C)Sc1nnc(C2CC2)o1 (configuration not stated)	-3.37%
Cc1ccc(NC2(C#N)C(=O)Nc3ccccc32)cc1 (configuration not stated)	97.6% (active)
Cc1cccn2cc(-c3cccc(S(=O)(=O)N4CCCCC4)c3)nc12	90.9% (active)
CCOC(=O)c1c(NC(=O)CSc2nnc(C)c(=O)[nH]2)sc2c1CCC2	90% (active)
O=C(CSC1=Nc2ccccc2C2=NC(CC(=O)NCc3ccco3)C(=O)N12)NCc1ccco1 (configuration not stated)	6.97%
COc1ccc(Nc2ncnc3sc(C)cc23)cc1	7.07%
O=C(O)Cc1ccc(NC(=O)Nc2cccc3ccccc23)cc1	-53.7%
Cc1ccc(S(=O)(=O)N(C)C)cc1NC(=O)CN1c2cccc3cccc(c23)S1(=O)=O	-16.6%
COc1cc(C2C(C(=O)c3cccs3)=C(O)C(=O)N2CCN2CCOCC2)ccc1OCCC(C)C (configuration not stated)	-0.637%
Cc1ccc(-c2csc(NC(=O)C3=COCCO3)n2)cc1C	83.7% (active)
Cc1ccc(-c2cc(=O)[nH]c(NCc3ccccc3)n2)cc1	-7.47%
CCCCn1c(N)c(N(CCC(C)C)C(=O)c2ccc(COc3ccccc3)o2)c(=O)[nH]c1=O	0.673%
COc1cc(OC)cc(C(=O)NCC(=O)N2CCCCCCC2)c1	-4.06%
Cc1nc(SCC(=O)NC2CCCCC2C)c(C#N)c(C)c1C (configuration not stated)	-0.312%
CC(OC(=O)CCC(=O)c1ccccc1)C(=O)Nc1ccc(F)cc1 (configuration not stated)	-4.58%
